# Reference: PubChem BioAssay (NCATS)
# Inconclusive results are not listed. Entries that show only a call come without a potency. Values without a mark were called inactive. Active and inactive are the calls of the source. Calls follow the shape of the dose curve; as a rule, active = well fitted curve in the direction sought with a large enough effect; inconclusive = small, poorly fitted or top-dose-only effect, or another doubt; inactive = no such curve, though single readings can be large; an effect the other way counts as inactive or inconclusive.
# Key:
# NIH3T3 [1] = assay: Cytotoxic Profiling of Annotated Libraries Using Quantitative High-Throughput Screening (AID 1296008); conditions: Five cell lines viability, CellTiter-Glo ATP luminescence, 48-72 h; max response: hits give low values; also: nearly all actives have a fitted effect of over 60% in size
# Method in brief: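 Cells exposed to compounds for 48 or 72 hr at 37 degrees Celsius. Viability read as ATP-coupled luminescence with CellTiter-Glo after 10 min at room temperature.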
# MCC-13 = assay: qHTS assay to identify novel small-molecules to repurpose for Merkel cell carcinoma treatment (AID 1296009); conditions: MCC and control cell lines, CellTiter-Glo viability, 72 h; series mostly up to 46 µM; also: nearly all actives have a fitted effect of over 60% in size
# Method in brief: (§1)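 CellTiter-Glo luminescence after 72 hr compound exposure at 37 degree celsius gave cell viability. Libraries NPC and MIPE were run as 8- and 11-point dose responses; RLUs normalized to DMSO (negative) and no-cell (cytotoxicity) controls.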
# MCC-26 = assay: as above; conditions: MCC and control cell lines, CellTiter-Glo viability, 72 h; series mostly up to 46 µM
# Method in brief: as §1
# MKL-1 = assay: as above; conditions: MCC and control cell lines, CellTiter-Glo viability, 72 h; series mostly up to 46 µM
# Method in brief: as §1
# MKL-2 = assay: as above; conditions: MCC and control cell lines, CellTiter-Glo viability, 72 h; series mostly up to 46 µM
# Method in brief: as §1
# UISO = assay: as above; conditions: MCC and control cell lines, CellTiter-Glo viability, 72 h; series mostly up to 46 µM
# Method in brief: as §1
# WaGa = assay: as above; conditions: MCC and control cell lines, CellTiter-Glo viability, 72 h; series mostly up to 46 µM
# Method in brief: as §1
# C33A = assay: Primary qHTS to identify gynecologic anti-cancer compounds using libraries of approved drugs and bioactive compounds (AID 1345084); conditions: Gynecologic cancer cell panel viability, ATPlite luminescence, 48 h; series mostly up to 57.5 µM; also: nearly all actives have a fitted effect of over 55% in size
# Method in brief: (§2)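 Five-concentration response, 48 h; readout is ATP-driven luciferase luminescence.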
# CAOV3 = assay: as above; conditions: Gynecologic cancer cell panel viability, ATPlite luminescence, 48 h; series mostly up to 57.5 µM
# Method in brief: as §2
# CASKI = assay: as above; conditions: Gynecologic cancer cell panel viability, ATPlite luminescence, 48 h; series mostly up to 57.5 µM
# Method in brief: as §2
# Es-2 = assay: as above; conditions: Gynecologic cancer cell panel viability, ATPlite luminescence, 48 h; series mostly up to 57.5 µM
# Method in brief: as §2
# HeLa = assay: as above; conditions: Gynecologic cancer cell panel viability, ATPlite luminescence, 48 h; series mostly up to 57.5 µM
# Method in brief: as §2
# JEG-3 = assay: as above; conditions: Gynecologic cancer cell panel viability, ATPlite luminescence, 48 h; series mostly up to 57.5 µM
# Method in brief: as §2
# OV90 = assay: as above; conditions: Gynecologic cancer cell panel viability, ATPlite luminescence, 48 h; series mostly up to 57.5 µM
# Method in brief: as §2
# PA-1 = assay: as above; conditions: Gynecologic cancer cell panel viability, ATPlite luminescence, 48 h; series mostly up to 57.5 µM
# Method in brief: as §2
# SKOV3 = assay: as above; conditions: Gynecologic cancer cell panel viability, ATPlite luminescence, 48 h; series mostly up to 57.5 µM
# Method in brief: as §2
# Hek293T = assay: as above; conditions: Gynecologic cancer cell panel viability, ATPlite luminescence, 48 h, control line for the selectivity index; series mostly up to 57.5 µM
# Method in brief: as §2
# NIH3T3 [2] = assay: qHTS assay to identify novel small-molecules to repurpose for Merkel cell carcinoma treatment (AID 1296009); conditions: MCC and control cell lines, CellTiter-Glo viability, 72 h; at 44.8 µM (top of the series) unless noted; also: nearly all actives have a fitted effect of over 60% in size
# Method in brief: as §1
# Potency is read from the fitted curve at half-maximal effect.
SMILES,max response (NIH3T3 [1]),Potency (MCC-13),Potency (MCC-26),Potency (MKL-1),Potency (MKL-2),Potency (UISO),Potency (WaGa),Potency (C33A),Potency (CAOV3),Potency (CASKI),Potency (Es-2),Potency (HeLa),Potency (JEG-3),Potency (OV90),Potency (PA-1),Potency (SKOV3),Potency (NIH3T3 [1]),Potency (Hek293T),outcome (NIH3T3 [1]),outcome (NIH3T3 [2])
CNC[C@H](O)[C@@H](O)[C@H](O)[C@H](O)CO,1.64%,inactive,inactive,inactive,inactive,inactive,inactive,inactive,inactive,inactive,inactive,inactive,inactive,inactive,inactive,inactive,,,,
Cc1cc2nc3ccc(=[N+](C)C)cc-3sc2cc1N,,2.99 µM (active),11.9 µM (active),0.596 µM (active),0.531 µM (active),1.68 µM (active),0.668 µM (active),3.98 µM (active),,12.6 µM (active),14.1 µM (active),,,22.4 µM (active),3.55 µM (active),35.5 µM (active),10.6 µM (active),14.1 µM (active),,
O=C(O)c1ccccc1S,1.26%,inactive,inactive,inactive,inactive,inactive,inactive,inactive,inactive,inactive,inactive,inactive,inactive,inactive,inactive,inactive,,inactive,,
CCc1cc(S(=O)(=O)O)c2cc(C(C)C)cccc1-2,1.41%,inactive,inactive,inactive,inactive,inactive,inactive,inactive,inactive,inactive,inactive,inactive,inactive,inactive,inactive,inactive,,inactive,,
CC(C)C(C)(C)C(C)(C)C(C)(C)S,-4.3%,inactive,inactive,inactive,inactive,inactive,inactive,inactive,inactive,inactive,inactive,inactive,,inactive,,,,inactive,,
O=C(NN1CCCC1)NS(=O)(=O)c1ccc(Cl)cc1,4.71%,inactive,inactive,inactive,inactive,inactive,inactive,inactive,inactive,inactive,inactive,inactive,inactive,inactive,inactive,inactive,,inactive,,
CC(=O)N(CC(=O)N(C)C)c1ccccc1,1.94%,inactive,inactive,inactive,inactive,inactive,inactive,inactive,,,inactive,inactive,,,,inactive,,inactive,,
O=C(O)CCCC[C@@H]1SC[C@@H]2NC(=O)N[C@@H]21,1.46%,inactive,inactive,inactive,inactive,inactive,inactive,inactive,inactive,inactive,inactive,inactive,inactive,inactive,inactive,inactive,,inactive,,
Brc1ccccc1-c1ccccc1,-3.48%,inactive,inactive,inactive,inactive,inactive,inactive,inactive,,inactive,inactive,inactive,inactive,inactive,inactive,inactive,,inactive,,
COC(=O)C1=C(C)NC(COC(N)=O)=C(C(=O)OC(C)C)C1c1cccc(Cl)c1Cl (configuration not stated),,inactive,inactive,inactive,,inactive,,inactive,inactive,inactive,inactive,inactive,inactive,inactive,inactive,inactive,15 µM (active),inactive,,
CC(C)=CCNc1ncnc2c1ncn2[C@@H]1O[C@H](CO)[C@@H](O)[C@H]1O,,8.41 µM (active),,1.68 µM (active),0.944 µM (active),1.88 µM (active),2.99 µM (active),12.6 µM (active),7.94 µM (active),12.6 µM (active),25.1 µM (active),14.1 µM (active),,17.8 µM (active),7.94 µM (active),11.2 µM (active),7.5 µM (active),,,
Nc1c2ccccc2nc2ccccc12,,18.8 µM (active),,3.35 µM (active),,,,,,,14.1 µM (active),,,28.2 µM (active),,,21.1 µM (active),8.91 µM (active),,
O=C1Nc2ccccc2C1(c1ccc(O)cc1)c1ccc(O)cc1,-21.7%,inactive,inactive,inactive,inactive,,,,,inactive,inactive,inactive,inactive,,inactive,,,inactive,,
COc1cc2nc(Cl)nc(N)c2cc1OC,-0.129%,inactive,inactive,inactive,inactive,,,inactive,,inactive,inactive,inactive,inactive,inactive,inactive,inactive,,inactive,,
CCOC(=O)N1CCC(n2c(=O)[nH]c3cc(Cl)ccc32)CC1,3.06%,inactive,inactive,inactive,,,,inactive,inactive,inactive,inactive,inactive,,,inactive,,,,,
CC[C@@]1(O)C(=O)OCc2c1cc1n(c2=O)Cc2c-1nc1ccccc1c2/C=N/OC(C)(C)C,,0.0841 µM (active),0.0944 µM (active),,0.0376 µM (active),0.168 µM (active),0.0266 µM (active),,,,,inactive,inactive,8.91 µM (active),,,0.266 µM (active),0.355 µM (active),,
CC[N+](CC)(CC)CCOC(=O)C(C1CCCC1)C1CCCC1,-5.66%,inactive,inactive,11.9 µM (active),5.96 µM (active),,9.44 µM (active),inactive,inactive,,inactive,inactive,inactive,,,inactive,,inactive,,

SMILES,max response (NIH3T3 [1]),Potency (MCC-13),Potency (MCC-26),Potency (MKL-1),Potency (MKL-2),Potency (UISO),Potency (WaGa),Potency (C33A),Potency (CAOV3),Potency (CASKI),Potency (Es-2),Potency (HeLa),Potency (JEG-3),Potency (OV90),Potency (PA-1),Potency (SKOV3),Potency (NIH3T3 [1]),Potency (Hek293T),outcome (NIH3T3 [1]),outcome (NIH3T3 [2])
O=c1[nH]sc2cc(Cl)ccc12,-92.7%,6.68 µM (active),,inactive,inactive,,inactive,,,inactive,,inactive,inactive,inactive,,,,,,
CCCCC/C=C\C/C=C\CCCCCCCC(=O)NC(C)c1ccccc1 (configuration not stated),-26.3%,inactive,inactive,inactive,,inactive,inactive,inactive,inactive,inactive,inactive,inactive,inactive,,inactive,,,inactive,,
C=CC[N+]1([C@H]2C[C@H]3[C@@H]4CC[C@H]5C[C@H](OC(C)=O)[C@@H](N6CCCCC6)C[C@]5(C)[C@H]4CC[C@]3(C)[C@H]2OC(=O)CC)CCCCC1,-0.979%,inactive,inactive,inactive,,inactive,inactive,inactive,inactive,inactive,inactive,inactive,inactive,,inactive,inactive,,inactive,,
CN1CCC(N(Cc2cccs2)c2ccccc2)CC1,-5.48%,inactive,inactive,inactive,inactive,,inactive,inactive,inactive,inactive,inactive,inactive,inactive,,inactive,inactive,,inactive,,
C[N+]1(CC2COC(c3ccccc3)(c3ccccc3)O2)CCCCC1 (configuration not stated),-38.8%,inactive,inactive,inactive,,inactive,inactive,inactive,inactive,inactive,inactive,inactive,inactive,,inactive,,,inactive,,
CC(C)(C)C1CCC(CC2=C(O)c3ccccc3C(=O)C2=O)CC1 (configuration not stated),-2.94%,inactive,inactive,inactive,inactive,,inactive,inactive,inactive,inactive,inactive,inactive,inactive,,inactive,,,inactive,,
Oc1cccc2[nH]ccc12,-6.12%,inactive,inactive,inactive,inactive,26.6 µM (active),,inactive,inactive,inactive,inactive,inactive,inactive,inactive,inactive,inactive,,inactive,,
COc1cc(S(N)(=O)=O)cc(C(=O)O)c1OC,,inactive,,inactive,inactive,inactive,inactive,inactive,inactive,inactive,inactive,inactive,inactive,inactive,inactive,inactive,,inactive,inactive,inactive
CCCN(CCC)C(=O)C(CCC(=O)OCCCN1CCN(CCOC(=O)Cc2c(C)n(C(=O)c3ccc(Cl)cc3)c3ccc(OC)cc23)CC1)NC(=O)c1ccccc1 (configuration not stated),1.41%,inactive,inactive,inactive,,inactive,,inactive,inactive,inactive,inactive,inactive,inactive,inactive,inactive,,,inactive,,
O=C(NO)c1ccccc1,-4.92%,inactive,inactive,inactive,,inactive,32.6 µM (active),inactive,inactive,inactive,inactive,inactive,inactive,inactive,inactive,inactive,,inactive,,
Cc1cccc(N(C)C(=S)Oc2ccc3c(c2)CCC3)c1,-6.52%,inactive,inactive,inactive,inactive,inactive,,inactive,inactive,inactive,inactive,inactive,inactive,inactive,inactive,inactive,,inactive,,
OC1(c2ccccc2)CCNCC1,,inactive,,inactive,inactive,inactive,inactive,inactive,inactive,inactive,inactive,inactive,inactive,inactive,inactive,inactive,,inactive,inactive,inactive
O=C(OCC(O)CO)c1ccccc1Nc1ccnc2c(C(F)(F)F)cccc12 (configuration not stated),-7.27%,inactive,inactive,,,inactive,inactive,inactive,inactive,inactive,inactive,inactive,inactive,inactive,inactive,,,inactive,,
CCC[C@H](N[C@@H](C)C(=O)N1[C@H](C(=O)O)C[C@@H]2CCCC[C@@H]21)C(=O)OCC,-9.35%,inactive,inactive,inactive,inactive,inactive,,inactive,inactive,inactive,inactive,inactive,inactive,inactive,inactive,inactive,,inactive,,
CN(C)CCOC(c1ccccc1)c1ccc(Br)cc1 (configuration not stated),-1.24%,inactive,inactive,inactive,,inactive,23.7 µM (active),inactive,inactive,inactive,inactive,inactive,inactive,12.6 µM (active),inactive,,,inactive,,
CCCCCCCCCCCCCCCC[n+]1ccccc1,,11.9 µM (active),,0.841 µM (active),0.422 µM (active),1.68 µM (active),2.11 µM (active),17.8 µM (active),,7.94 µM (active),17.8 µM (active),,,31.6 µM (active),,,16.8 µM (active),8.91 µM (active),,
CO[C@@H]1[C@@H](OC)[C@H](C)[C@@](O)(CC(=O)O)O[C@H]1[C@H](C)[C@H]1O[C@@]2(CC[C@@](C)([C@H]3CC[C@@](C)([C@@H]4O[C@@H]([C@H]5O[C@](C)(O)[C@H](C)C[C@@H]5C)C[C@@H]4OC4C[C@H](OC)[C@@H](OC)[C@H](C)O4)O3)O2)C[C@H](O)[C@H]1C (some centres not stated),,2.99 µM (active),,0.376 µM (active),0.211 µM (active),0.596 µM (active),0.335 µM (active),,14.1 µM (active),,10 µM (active),,6.31 µM (active),1.78 µM (active),,,6.68 µM (active),2.82 µM (active),,
